Data: PMC5540273 (PLoS ONE, 2017)

Experiments:
Conditions in all cases: concentration: 1 μM,replicates: in singlicate; n = 1
PLK2 = tested on: PLK2
PLK3 = tested on: PLK3
PLK4 = tested on: PLK4
PRKCD = tested on: PRKCD
PRKCE = tested on: PRKCE
PRKCH = tested on: PRKCH
PRKCI = tested on: PRKCI
PRKCQ = tested on: PRKCQ
PRKD1 = tested on: PRKD1
PRKD2 = tested on: PRKD2
PRKD3 = tested on: PRKD3
PRKG1 = tested on: PRKG1
PRKG2 = tested on: PRKG2
PRKR = tested on: T1, PRKR
T1 construct: gene EIF2AK2

PRKX = tested on: PRKX
PRP4 = tested on: PRP4
PYK2 = tested on: T2, PYK2
T2 construct: gene PTK2B

QSK = tested on: QSK
RAF1 = tested on: RAF1
RET = tested on: RET
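Further: KINOMEscan kinase panel screen.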

CN(C)CC(O)COc1ccc(Nc2nccc(-c3cnn4nc(N5CCOCC5)ccc34)n2)cc1 (stereo not drawn) [GW767488]
%Inh (PLK2): 28% | %Inh (PLK3): 35% | %Inh (PLK4): 63% | %Inh (PRKCD): 14% | %Inh (PRKCE): 0% | %Inh (PRKCH): 0% | %Inh (PRKCI): 36% | %Inh (PRKCQ): 21% | %Inh (PRKD1): 93.7% | %Inh (PRKD2): 98.2% | %Inh (PRKD3): 93.6% | %Inh (PRKG1): 0% | %Inh (PRKG2): 50% | %Inh (PRKR): 59% | %Inh (PRKX): 8% | %Inh (PRP4): 2% | %Inh (PYK2): 29% | %Inh (QSK): 43% | %Inh (RAF1): 6% | %Inh (RET): 17%

Cl.Oc1cc(-c2nc(-c3ccccc3)[nH]c2-c2ccncc2)ccc1Cl [SB-386023]
%Inh (PLK2): 33% | %Inh (PLK3): 12% | %Inh (PLK4): 17% | %Inh (PRKCD): 0% | %Inh (PRKCE): 13% | %Inh (PRKCH): 1% | %Inh (PRKCI): 0% | %Inh (PRKCQ): 8% | %Inh (PRKD1): 0% | %Inh (PRKD2): 2% | %Inh (PRKD3): 0% | %Inh (PRKG1): 15% | %Inh (PRKG2): 0% | %Inh (PRKR): 0% | %Inh (PRKX): 0% | %Inh (PRP4): 0% | %Inh (PYK2): 6% | %Inh (QSK): 33% | %Inh (RAF1): 97.9% | %Inh (RET): 66%

CNC(=O)c1ccccc1Sc1ccc2c(/C=C/c3ccccn3)n[nH]c2c1
%Inh (PLK2): 40% | %Inh (PLK3): 34% | %Inh (PLK4): 97.7% | %Inh (PRKCD): 4% | %Inh (PRKCE): 58% | %Inh (PRKCH): 0% | %Inh (PRKCI): 9% | %Inh (PRKCQ): 3% | %Inh (PRKD1): 0% | %Inh (PRKD2): 8% | %Inh (PRKD3): 0% | %Inh (PRKG1): 0% | %Inh (PRKG2): 0% | %Inh (PRKR): 0% | %Inh (PRKX): 9% | %Inh (PRP4): 0% | %Inh (PYK2): 20% | %Inh (QSK): 0% | %Inh (RAF1): 3%

Cc1cc2cn[nH]c2cc1-c1cccc2c(N)c(C(N)=O)nnc12
%Inh (PLK2): 5% | %Inh (PLK3): 0% | %Inh (PLK4): 51% | %Inh (PRKCD): 5% | %Inh (PRKCE): 4% | %Inh (PRKCH): 7% | %Inh (PRKCI): 23% | %Inh (PRKCQ): 21% | %Inh (PRKD1): 86% | %Inh (PRKD2): 89% | %Inh (PRKD3): 84% | %Inh (PRKG1): 0% | %Inh (PRKG2): 23% | %Inh (PRKR): 2% | %Inh (PRKX): 20% | %Inh (PRP4): 6% | %Inh (PYK2): 27% | %Inh (QSK): 15% | %Inh (RAF1): 0% | %Inh (RET): 19%

CCN(CC)CCCCNc1ncc2cc(-c3c(Cl)cccc3Cl)c(NC(=O)NC(C)(C)C)nc2n1
%Inh (PLK2): 5% | %Inh (PLK3): 7% | %Inh (PLK4): 13% | %Inh (PRKCD): 22% | %Inh (PRKCE): 74% | %Inh (PRKCH): 0% | %Inh (PRKCI): 19% | %Inh (PRKCQ): 0% | %Inh (PRKD1): 28% | %Inh (PRKD2): 5% | %Inh (PRKD3): 25% | %Inh (PRKG1): 2% | %Inh (PRKG2): 7% | %Inh (PRKR): 0% | %Inh (PRKX): 0% | %Inh (PRP4): 0% | %Inh (PYK2): 4% | %Inh (QSK): 39% | %Inh (RAF1): 87% | %Inh (RET): 96.5%

CN(C)CCOc1ccc(-c2cc(-c3c[nH]nc3-c3ccccn3)ccn2)cc1 [GW835314]
%Inh (PLK2): 21% | %Inh (PLK3): 0% | %Inh (PLK4): 2% | %Inh (PRKCD): 23% | %Inh (PRKCE): 11% | %Inh (PRKCH): 8% | %Inh (PRKCI): 14% | %Inh (PRKCQ): 100% | %Inh (PRKD1): 89% | %Inh (PRKD2): 96.1% | %Inh (PRKD3): 91.5% | %Inh (PRKG1): 0% | %Inh (PRKG2): 12% | %Inh (PRKR): 0% | %Inh (PRKX): 0% | %Inh (PRP4): 0% | %Inh (PYK2): 0% | %Inh (QSK): 9% | %Inh (RAF1): 28% | %Inh (RET): 36%

CC(C)N1C(=O)Cc2cc(Nc3ncc(C(F)(F)F)c(NCc4cccc(S(C)(=O)=O)c4)n3)ccc21
%Inh (PLK2): 61% | %Inh (PLK3): 64% | %Inh (PLK4): 67% | %Inh (PRKCD): 0% | %Inh (PRKCE): 0% | %Inh (PRKCH): 0% | %Inh (PRKCI): 0% | %Inh (PRKCQ): 9% | %Inh (PRKD1): 0% | %Inh (PRKD2): 16% | %Inh (PRKD3): 0% | %Inh (PRKG1): 0% | %Inh (PRKG2): 8% | %Inh (PRKR): 0% | %Inh (PRKX): 0% | %Inh (PRP4): 25% | %Inh (PYK2): 22% | %Inh (QSK): 0% | %Inh (RAF1): 0% | %Inh (RET): 86%

Cc1ccc(-n2nc(C(C)(C)C)cc2NC(=O)Nc2ccc(OCCN3CCOCC3)c3ccccc23)cc1 [GW839464]
%Inh (PLK2): 0% | %Inh (PLK3): 0% | %Inh (PLK4): 2% | %Inh (PRKCD): 21% | %Inh (PRKCE): 15% | %Inh (PRKCH): 0% | %Inh (PRKCI): 20% | %Inh (PRKCQ): 0% | %Inh (PRKD1): 0% | %Inh (PRKD2): 20% | %Inh (PRKD3): 16% | %Inh (PRKG1): 0% | %Inh (PRKG2): 3% | %Inh (PRKR): 8% | %Inh (PRKX): 0% | %Inh (PRP4): 15% | %Inh (QSK): 1% | %Inh (RAF1): 26% | %Inh (RET): 54%

C=CC(=O)Nc1cc2c(Nc3ccc(F)c(Cl)c3)ncnc2cc1OCCCN1CCOCC1 [GW781483]
%Inh (PLK2): 0% | %Inh (PLK3): 0% | %Inh (PLK4): 26% | %Inh (PRKCD): 0% | %Inh (PRKCE): 30% | %Inh (PRKCH): 0% | %Inh (PRKCI): 0% | %Inh (PRKD1): 0% | %Inh (PRKD2): 0% | %Inh (PRKD3): 0% | %Inh (PRKG1): 0% | %Inh (PRKG2): 31% | %Inh (PRKR): 0% | %Inh (PRKX): 0% | %Inh (PRP4): 0% | %Inh (PYK2): 1% | %Inh (QSK): 1% | %Inh (RAF1): 0% | %Inh (RET): 38%

C[C@H]1Oc2cc(cnc2N)-c2c(nn(C)c2C#N)CN(C)C(=O)c2ccc(F)cc21
%Inh (PLK2): 0% | %Inh (PLK3): 0% | %Inh (PLK4): 97.9% | %Inh (PRKCD): 15% | %Inh (PRKCE): 0% | %Inh (PRKCH): 12% | %Inh (PRKCI): 21% | %Inh (PRKCQ): 12% | %Inh (PRKD1): 0% | %Inh (PRKD2): 12% | %Inh (PRKD3): 8% | %Inh (PRKG1): 0% | %Inh (PRKG2): 10% | %Inh (PRKR): 0% | %Inh (PRKX): 7% | %Inh (PRP4): 0% | %Inh (PYK2): 99.6% | %Inh (QSK): 0% | %Inh (RAF1): 0% | %Inh (RET): 22%

C[C@@H](Oc1cc(-c2cnn(C3CCNCC3)c2)cnc1N)c1c(Cl)ccc(F)c1Cl
%Inh (PLK2): 17% | %Inh (PLK3): 17% | %Inh (PLK4): 88% | %Inh (PRKCD): 20% | %Inh (PRKCE): 2% | %Inh (PRKCH): 0% | %Inh (PRKCI): 24% | %Inh (PRKCQ): 26% | %Inh (PRKD1): 61% | %Inh (PRKD2): 31% | %Inh (PRKD3): 63% | %Inh (PRKG1): 0% | %Inh (PRKG2): 3% | %Inh (PRKR): 26% | %Inh (PRKX): 35% | %Inh (PRP4): 0% | %Inh (PYK2): 80% | %Inh (QSK): 0% | %Inh (RAF1): 0%

Cc1occc1-c1nc(N)c(OC[C@@H](N)Cc2c[nH]c3ccccc23)cc1-c1cc2c(C)n[nH]c2cn1 [GSK1660450]
%Inh (PLK2): 65% | %Inh (PLK3): 52% | %Inh (PLK4): 0% | %Inh (PRKCD): 100% | %Inh (PRKCE): 99.6% | %Inh (PRKCH): 95.7% | %Inh (PRKCI): 34% | %Inh (PRKCQ): 100% | %Inh (PRKD1): 93.3% | %Inh (PRKD2): 97.4% | %Inh (PRKD3): 100% | %Inh (PRKG1): 78% | %Inh (PRKG2): 96.2% | %Inh (PRKR): 0% | %Inh (PRKX): 79% | %Inh (PRP4): 0% | %Inh (PYK2): 0% | %Inh (QSK): 90.4% | %Inh (RAF1): 0% | %Inh (RET): 23%

Cl.Cl.Nc1nc(-c2ccc3c(N)n[nH]c3c2)cc(N2CCCC(NC(=O)c3ccccc3)C2)n1 (stereo not drawn) [GSK2286775]
%Inh (PLK2): 0% | %Inh (PLK3): 1% | %Inh (PLK4): 16% | %Inh (PRKCD): 0% | %Inh (PRKCE): 10% | %Inh (PRKCH): 0% | %Inh (PRKCI): 24% | %Inh (PRKCQ): 18% | %Inh (PRKD1): 0% | %Inh (PRKD2): 0% | %Inh (PRKD3): 0% | %Inh (PRKG1): 0% | %Inh (PRKG2): 38% | %Inh (PRKR): 5% | %Inh (PRKX): 83% | %Inh (PRP4): 36% | %Inh (PYK2): 15% | %Inh (QSK): 0% | %Inh (RAF1): 9% | %Inh (RET): 0%

Nc1nc(Nc2ccccc2)cc(-c2ccc3c(N)n[nH]c3c2)n1 [GSK2225749]
%Inh (PLK2): 0% | %Inh (PLK3): 0% | %Inh (PLK4): 6% | %Inh (PRKCD): 8% | %Inh (PRKCE): 0% | %Inh (PRKCH): 0% | %Inh (PRKCI): 20% | %Inh (PRKCQ): 0% | %Inh (PRKD1): 0% | %Inh (PRKD2): 0% | %Inh (PRKD3): 0% | %Inh (PRKG1): 12% | %Inh (PRKG2): 45% | %Inh (PRKR): 3% | %Inh (PRKX): 57% | %Inh (PRP4): 60% | %Inh (PYK2): 0% | %Inh (QSK): 0% | %Inh (RAF1): 0% | %Inh (RET): 6%
